In PubChem BioAssay (NCATS):
Results filed as inconclusive are left out. A call without a number means that no potency is given here. Values without a mark were called inactive. Activity calls are given as the source filed them. The call rests on the fitted dose curve; in most records, active means well fitted curve in the direction sought with a large enough effect; inconclusive means small, poorly fitted or top-dose-only effect, or another doubt; inactive means no such curve, though single readings can be large; an effect the other way counts as inactive or inconclusive.

How the values were obtained:
[1] = Primary qHTS for inhibitors of nuclear receptor binding SET domain protein 2 (NSD2) in an isogenic RCH-ACV NSD2 p.E1099K mutant (9B) (AID 1645876)
[2] = Primary qHTS for inhibitors of nuclear receptor binding SET domain protein 2 (NSD2) in an RCH-ACV wild type WT cells (2C) (AID 1645877)
Further: nearly all actives have a fitted effect of over 70% in size.
Potency means the concentration at half of the fitted maximal effect.

## C=C1C[C@]23C[C@H]1CC[C@H]2[C@]1(C)CCC[C@@]2(CO)C(=O)O[C@H]([C@H]21)[C@@H]3O
[1]
  Potency: inactive
[2]
  Potency: inactive

## C[C@]1(O)CC[C@@H]2C(C(=O)O)=CO[C@@H](O[C@@H]3O[C@H](COC(=O)c4ccc(O)cc4)[C@@H](O)[C@H](O)[C@H]3O)[C@@H]21
[1]
  Potency: inactive
[2]
  Potency: inactive

## C=CCc1ccc(O[C@@H]2O[C@H](CO[C@@H]3O[C@@H](C)[C@H](O)[C@@H](O)[C@H]3O)[C@@H](O)[C@H](O)[C@H]2O)cc1
[1]
  Potency: inactive
[2]
  Potency: inactive

## CCCCCCc1cccc(NC(=O)[C@H](N)CCP(=O)(O)O)c1
[1]
  outcome: inactive [at 9.23 µM]
[2]
  outcome: inactive [at 9.23 µM]

## COc1cc([C@@H]2Oc3c(OC)cc(CCCO)cc3[C@@H]2CO[C@@H]2O[C@H](CO)[C@@H](O)[C@H](O)[C@H]2O)ccc1O
[1]
  Potency: inactive
[2]
  Potency: inactive

## C/C=C/C=C/C=C/C(=O)O[C@@H]1[C@@H](OC)C2=C(C(=O)N(C(C)C(=O)O)C2)[C@@]2(C)CCCC(C)(C)[C@H]12 (some centres not stated)
[1]
  Potency: inactive
[2]
  Potency: inactive

## C[C@H]1[C@H](C)CC[C@]2(C(=O)O[C@@H]3O[C@H](CO)[C@@H](O)[C@H](O)[C@H]3O)CC[C@]3(C(=O)O)C(=CCC4[C@@]5(C)CC[C@H](O[C@@H]6O[C@H](CO)[C@@H](O)[C@H](O)[C@H]6O)C(C)(C)C5CC[C@]43C)[C@H]12 (some centres not stated)
[1]
  activity change, negative = viability loss: -7.26% [at 9.23 µM]
[2]
  activity change, negative = cell killing: -8.94% [at 9.23 µM]

## Cn1ccnc1CCOC(c1cc2nccc(C(=O)O)c2[nH]1)c1ccccc1Cl (configuration not stated)
[1]
  Potency: inactive
[2]
  Potency: inactive

## CC1CCC2C(C)(C)C(O)CCC2(C)C12Cc1c(O)cc3c(c1O2)CN(C(CCC(N)=O)C(=O)O)C3=O (configuration not stated)
[1]
  Potency: inactive
[2]
  Potency: inactive

## C=C(C)[C@@H](C)[C@H]1O[C@]23C[C@]4(CO2)C(CCC2[C@@]5(C)CC[C@H](O[C@@H]6OC[C@H](O)[C@H](O[C@@H]7O[C@H](CO)[C@@H](O)[C@H](O)[C@H]7O)[C@H]6O[C@@H]6O[C@@H](CO)[C@H](O)[C@H]6O)C(C)(C)C5CC[C@]24C)C3[C@@](C)(O)[C@@H]1OC(C)=O (some centres not stated)
[1]
  outcome: inactive [at 9.23 µM]
[2]
  outcome: inactive [at 9.23 µM]

## COc1cc2c(cc1O)CCN[C@]21CS[C@@H]2c3c(OC(C)=O)c(C)c4c(c3[C@H](COC1=O)N1[C@@H]2[C@H]2c3c(cc(C)c(OC)c3O)C[C@@H]([C@@H]1O)N2C)OCO4
[1]
  Potency: 1.7 nM (active)
[2]
  Potency: 1.4 nM (active)

## CC1(C)CC2C3=CCC4C5(C)CCC(OC6OC(C(=O)O)C(O)C(O)C6OC6OC(CO)C(O)C(O)C6OC6OC(CO)C(O)C(O)C6O)C(C)(CO)C5CCC4(C)C3(C)CCC2(C)C(OC2OCC(O)C(OC3OC(CO)C(O)C(O)C3O)C2O)C1O (configuration not stated)
[1]
  activity change, negative = viability loss: -1.65% [at 9.23 µM]
[2]
  activity change, negative = cell killing: -4.93% [at 9.23 µM]

## CC[C@H](C)/C=C(C)/C=C/C(=O)Cc1cc(O)c(C)c(O)c1C=O
[1]
  Potency: inactive
[2]
  Potency: inactive

## CNC(=O)c1ccc2cc([C@@]3(O)CCn4cncc43)ccc2c1
[1]
  Potency: inactive
[2]
  Potency: inactive

## NCc1c[nH]c(=S)n1C1CCc2c(F)cc(F)cc2C1 (configuration not stated)
[1]
  Potency: inactive
[2]
  Potency: inactive

## COc1cc(/C=C/C(=O)OC[C@H]2O[C@H](O[C@]3(CO)O[C@H](CO)[C@@H](O)[C@@H]3O)[C@H](O)[C@@H](O)[C@@H]2O)cc(OC)c1O
[1]
  Potency: inactive
[2]
  Potency: inactive

## CC1(CO)CC[C@]2(C(=O)O[C@@H]3O[C@H](CO)[C@@H](O)[C@H](O)[C@H]3O)CC[C@]3(C)C(=CCC4[C@@]5(C)CC[C@H](O[C@@H]6O[C@H](C(=O)O)[C@@H](O)[C@H](O)[C@H]6O)C(C)(C)C5CC[C@]43C)C2C1 (some centres not stated)
[1]
  outcome: inactive [at 9.23 µM]
[2]
  outcome: inactive [at 9.23 µM]

## COc1cc(CCc2ccccc2)c(C(=O)O)c2c1CC(C(C)(C)O)O2 (configuration not stated)
[1]
  Potency: inactive
[2]
  Potency: inactive

## COC(=O)[C@@]1(O)C=CC[C@@H]2[C@@]3(C)C[C@@H](c4ccoc4)OC(=O)[C@H]3CC[C@]21C
[1]
  Potency: inactive
[2]
  Potency: inactive

## C/C=C1/[C@H](O[C@@H]2O[C@H](CO)[C@@H](O)[C@H](O)[C@H]2O)OC=C(C(=O)OC)[C@H]1CC(=O)O[C@@H]1O[C@H](CO)[C@@H](O)[C@H](O)[C@H]1O
[1]
  Potency: inactive
[2]
  Potency: inactive

## OCC1=CC[C@@H]2C=CO[C@@H](O[C@@H]3O[C@H](CO)[C@@H](O)[C@H](O)[C@H]3O)[C@H]12
[1]
  Potency: inactive
[2]
  Potency: inactive
